# CYP2C19 inhib = human CYP2C19 inhibition. P33261. hit rate 21% among 96,000. inhibition, % at 5 µM. CYP2C19 Supersomes, luciferin-H EGE luminescence, 30 min. AID 778;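 active means CYP2C19 inhibition above a set limit at 5 µM in the primary screen, cut at about 50% in these data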;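 further: plate controls were negative control wells for no effect and 2.5 mM tranylcypromine positive control for full effect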
# Measles CPE = protection of cells from measles virus. Measles virus-infected cells, CPE protection, absorbance. protection (pct of control), % at 4 µM. hit rate 1.5% among 140,000; in the data active means protection mostly above about 24%, no sharp cut-off; inactive means mostly below about 26%
# CYP2C9 inhib = blocks human cytochrome P450 2C9 | AID 777 | CYP2C9 Supersomes, luciferin-H conversion, luminescence | P11712 | inhibition, % at 5 µM | hit rate 20% among 96,000;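 active means blocking of liver enzyme CYP2C9 beyond about 50% at 5 µM, limit read from the data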
# Target sequence (P11712 whole entry, looked up): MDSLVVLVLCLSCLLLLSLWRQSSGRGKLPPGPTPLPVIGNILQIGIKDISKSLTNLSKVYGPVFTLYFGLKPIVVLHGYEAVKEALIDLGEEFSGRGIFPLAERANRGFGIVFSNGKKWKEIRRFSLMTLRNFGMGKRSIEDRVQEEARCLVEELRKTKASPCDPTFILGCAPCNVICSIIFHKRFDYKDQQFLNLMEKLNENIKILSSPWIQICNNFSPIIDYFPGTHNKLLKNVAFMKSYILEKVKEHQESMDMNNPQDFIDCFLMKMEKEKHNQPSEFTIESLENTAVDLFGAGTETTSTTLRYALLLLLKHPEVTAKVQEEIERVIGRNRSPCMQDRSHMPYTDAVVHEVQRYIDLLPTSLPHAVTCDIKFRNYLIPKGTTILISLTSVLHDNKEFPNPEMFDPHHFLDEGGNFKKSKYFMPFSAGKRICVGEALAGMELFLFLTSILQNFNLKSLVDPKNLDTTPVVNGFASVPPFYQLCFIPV
# CYP2C9 activ = activators of human CYP2C9 | P11712 | recombinant CYP2C9, luciferin-H conversion, luminescence; active compounds read high; factor 1 = untreated enzyme, 0 = blocked | activation factor at 5 µM | hit rate 1.4% among 96,000 | AID 1024;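 active means activation factor of 2 or more for CYP2C9 at a 5 µM dose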;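 further: 0 = sulfaphenazole-blocked wells and 1 = vehicle-only wells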
# CYP2C19 activ = cytochrome P450 2C19 (human) activation | P33261 | recombinant CYP2C19, luciferin-H EGE luminescence; active compounds read high; 0 = fully inhibited enzyme, 1 = untreated enzyme | activation factor at 5 µM | 96,000 tested, under 10 active;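 active means activation factor of at least 2 at 5 µM in the primary screen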;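 further: 0 = wells with 2.5 mM tranylcypromine and 1 = vehicle-only wells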
# * hit, by the source's call; / = no result given. An excerpt weighted towards active compounds, which were near 22% of everything screened.
SMILES,CYP2C19 inhib,Measles CPE,CYP2C9 inhib,CYP2C9 activ,CYP2C19 activ
CC(=O)C1=C(O)C(=O)N(CCc2c[nH]c3ccccc23)C1c1cccc(O)c1 (stereo not drawn),0.7,24.8*,45.8,0.5,1
O=C(O)CN1C(=O)C2C3CC(C2C1=O)C1C(c2ccccc2)c2sc(=O)[nH]c2SC31 (stereo not drawn),/,5.0,/,/,/
O=S(=O)(CCc1nnc(-c2ccccc2)o1)c1ccc2ccccc2c1,13.2,20.4,-0.6,1,0.9
Cn1cccc1/C=N/NC(=O)c1cc(-c2cccs2)nc2ccccc12,/,9.0,/,/,/
Cc1oc(-c2ccccc2)nc1Cn1cccc1C1=NC(c2ccccc2)CO1 (stereo not drawn),84.2*,8.9,82.0*,0.2,0.2
O=C(Nc1ccc(Nc2ccccc2)cc1)c1ccc(Br)o1,28.7,-0.1,51.4*,0.5,0.7
COC(=O)Cn1c(CCS(=O)(=O)c2ccc(C)c(C)c2)nc2ccccc21,60.9*,44.3,-16.1,1.2,0.4
COCCn1c(SCC(=O)Nc2sc(C)c(C)c2C#N)nnc1-c1ccc(OC)cc1,43.7,4.3,54.3*,0.5,0.6
COc1ccc(C2CC(=O)C3=C(C2)Nc2ncnn2C3c2ccccc2)cc1 (stereo not drawn),41.4,13.3,37.0,0.6,0.6
CCc1ccccc1NC(=S)NCc1ccc2c(c1)OCO2,60.8*,8.4,-3.8,1,0.4
O=C(O)C1CC=CCC1C(=O)Nc1ccc2c(c1)OCCO2 (stereo not drawn),/,33.9,/,/,/
O=C(Nc1ccc(S(=O)(=O)Nc2ccccc2)cc1)C1COc2ccccc2O1 (stereo not drawn),/,24.6,/,/,/
CCN(CC)CCCNC(=O)c1cc(-c2ccc(Cl)cc2)on1,-6.1,6.1,22.0,0.8,1.1
Cc1nc(NCCc2ccc(F)cc2)c(C#N)c(C)c1[N+](=O)[O-],/,4.4,/,/,/
CC(CC1CC(C)(C)OC1=O)C(=O)Nc1ccc([N+](=O)[O-])cc1 (stereo not drawn),/,26.4,/,/,/
O=C(CSc1nccc(=O)[nH]1)c1ccccc1Br,11.0,29.6,55.0*,0.4,0.9
CCOc1ccc2nc(NC(=O)CN3CCC(n4nnc5cc(C(F)(F)F)ccc54)CC3)sc2c1,-9.9,12.3,-10.6,1.1,1.1
Cc1nnc(NC(=O)CSc2nc3c(c(=O)n2C)SC(C)C3)s1 (stereo not drawn),-3.0,14.4,22.5,0.8,1
CN1C2C=C3C(C#N)=C(N)C(C#N)(C#N)[C@@H](c4cccs4)C3C1CC2 (stereo partly drawn),18.9,9.8,17.4,0.8,0.8
O=C(CCC1N=C2c3ccccc3N=C(SCc3cccc(Cl)c3)N2C1=O)NCc1ccco1 (stereo not drawn),20.5,19.4,66.7*,0.3,0.8
CCSc1nnc(-c2cccc(S(=O)(=O)N(C)C)c2)n1-c1cc(OC)ccc1OC,69.8*,/,83.9*,0.2,0.3
CN(C)/C=C(/C(=O)c1ccc(Cl)cc1)S(=O)(=O)c1ccc(Cl)cc1,61.5*,2.3,-4.0,1,0.4
COc1ccc(NC(=O)c2ccc(COc3ccccc3Br)o2)cc1OC,36.5,2.2,73.1*,0.3,0.6
CC(C)(C)C(=O)Nc1ccc(C(=O)Nc2cccnc2)cc1,4.2,1.5,16.9,0.8,1
O=C(CSc1nc2c(sc3ccccc32)c(=O)n1Cc1ccco1)NCC1CCCO1 (stereo not drawn),50.7*,3.4,68.1*,0.3,0.5
SMILES,CYP2C19 inhib,Measles CPE,CYP2C9 inhib,CYP2C9 activ,CYP2C19 activ
COC(=O)c1sc(NC(=O)CSc2nncs2)c(C(=O)OC)c1C,27.9,31.1*,66.5*,0.3,0.7
O=C(O)CCc1ccc(-c2cccs2)n1NC(=O)c1ccc(Cl)cc1Cl,2.9,18.2,31.6,0.7,1
CCSc1nc2c(c(=O)n1CC)SC(C)C2 (stereo not drawn),19.1,3.4,18.7,0.8,0.8
C=CCn1c(=S)[nH]c2ccc(Br)cc2c1=O,62.1*,4.4,37.5,0.6,0.4
Cc1cc(NC(=O)Cn2nc3c(cc2=O)CCCC3)ccc1Br,88.0*,7.6,39.4,0.6,0.1
CCOc1ccc(OC(=O)C(CCS(C)(=O)=O)N2C(=O)c3ccccc3C2=O)cc1 (stereo not drawn),13.7,20.8,32.1,0.7,0.9
O=C(COc1ccc(S(=O)(=O)NC2CCCCC2)cc1Cl)NCc1cccnc1,49.6,25.2,97.6*,0,0.5
COc1ccccc1NC(=O)c1nn(C)cc1Br,38.6,4.8,-122.1,2.2*,0.6
Nc1cccc2c1C(=O)N(C(=O)c1ccc(S(=O)(=O)N3CCCCCC3)cc1)C2=O,28.7,9.1,57.0*,0.4,0.7
COc1ccc(NC(=O)C(C)N2c3cccc4cccc(c34)S2(=O)=O)cc1OC (stereo not drawn),/,5.1,/,/,/
Cc1ccc(C(=O)N/C(=C\c2ccco2)C(=O)NCCCn2ccnc2)cc1C,78.8*,4.0,70.7*,0.3,0.2
CCSc1nnc(NC(=O)C2CCCCC2)s1,36.7,4.0,26.7,0.7,0.6
COc1cccc(-c2nc3n(n2)C(c2ccc4c(c2)OCO4)C(C(N)=O)=C(C)N3)c1 (stereo not drawn),21.0,35.5*,9.8,0.9,0.8
O=C(Cc1ccc([N+](=O)[O-])cc1)NCc1ccccc1Cl,/,10.6,/,/,/
Oc1ccccc1C1Nc2cccc3cccc(c23)N1,40.7,3.4,-0.5,1,0.6
COc1cccc(C(=O)N/N=C/c2ccc(OC3CSC3)cc2)c1,7.9,22.6,17.6,0.8,0.9
O=C1c2ccccc2S(=O)(=O)N1CC(O)COc1ccc(Br)cc1 (stereo not drawn),99.7*,8.1,69.4*,0.3,0
Cc1noc(/C=C/N(C)C)c1S(=O)(=O)N1CCCC(C(=O)NC(C)c2ccccc2)C1 (stereo not drawn),33.6,2.5,67.5*,0.3,0.7
COc1cccc(C(=O)Nc2ccc(N3CCN(Cc4ccccc4)CC3)cc2)c1,11.5,5.4,4.7,1,0.9
CCOc1ccccc1NS(=O)(=O)c1ccc(Br)s1,94.7*,3.9,25.6,0.7,0.1
CCOC(=O)C1=C(C)N(c2ccccc2)C(=O)C1CC(=O)O (stereo not drawn),53.1*,5.0,40.9,0.6,0.5
COc1ccc(-c2csc(-c3cc4ccccc4oc3=N)n2)cc1,/,2.6,/,/,/
O=C(c1ccc2nc3ccc(Cl)cc3c(=O)n2c1)N1CCOCC1,8.5,9.9,9.3,0.9,0.9
CCCn1c(CCC(=O)Nc2ccccc2Cc2ccccc2)nc2cc(S(=O)(=O)N3CCOCC3)ccc21,28.3,12.0,75.3*,0.2,0.7
Cc1ccc(-c2nn3c(-c4cccc(Cl)c4)nnc3s2)cc1,12.2,/,36.1,0.6,0.9
SMILES,CYP2C19 inhib,Measles CPE,CYP2C9 inhib,CYP2C9 activ,CYP2C19 activ
Nc1ccc(C23CC4CC(CC(O)(C4)C2)C3)cc1,91.0*,11.0,23.5,0.8,0.1
COC(=O)c1cccc2c1-c1ccccc1/C2=N/O,58.8*,17.1,84.5*,0.2,0.4
CC1(C)Cc2nc3sc4c(SCC(=O)NCc5ccccc5)ncnc4c3cc2CO1,83.4*,1.7,72.9*,0.3,0.2
CC(C)n1c(SC2C(=O)CC(C)(C)CC2=O)nc2c1c(=O)n(C)c(=O)n2C,-3.8,3.6,-11.4,1.1,1
CC(=O)c1cc2c(=O)c3cc(C)ccc3oc2nc1C,36.6,2.2,41.1,0.6,0.6
N#CC1=C(SCC(=O)c2ccccc2)NC2=C(C(=O)CCC2)C1c1ccco1 (stereo not drawn),94.3*,1.8,92.0*,0.1,0.1
COc1ccc(OC)c(Nc2ncnc3sc(-c4ccccc4)cc23)c1,/,5.6,/,/,/
Cc1cc(C(F)F)n2nc(C(=O)Nc3ccccc3F)nc2n1,3.8,18.4,6.4,0.9,1
CCOC(=O)c1sc2nc(N3CCOCC3)c3c(c2c1N)CCN(C)C3,6.6,3.7,11.7,0.9,0.9
CCCCn1c(CCNC(=O)c2cccs2)nc2ccccc21,62.6*,17.6,21.3,0.8,0.4
O=C(c1cccc(Cl)c1)N1CCN(C(=O)c2ccco2)CC1,35.1,12.0,35.2,0.6,0.6
